Only a selection was taken, and hits are over-represented in it overall.
STK33 inh = human STK33 kinase inhibition; ADP-Glo luminescence, MBP substrate; inhibition, % at 12.5 µM; hit rate 0.44% among 27,000; AID 2322; in the data active = inhibition above about 20%; inconclusive = no clear call, values can overlap the other calls
Target sequence (Q9BYT3 whole entry, looked up): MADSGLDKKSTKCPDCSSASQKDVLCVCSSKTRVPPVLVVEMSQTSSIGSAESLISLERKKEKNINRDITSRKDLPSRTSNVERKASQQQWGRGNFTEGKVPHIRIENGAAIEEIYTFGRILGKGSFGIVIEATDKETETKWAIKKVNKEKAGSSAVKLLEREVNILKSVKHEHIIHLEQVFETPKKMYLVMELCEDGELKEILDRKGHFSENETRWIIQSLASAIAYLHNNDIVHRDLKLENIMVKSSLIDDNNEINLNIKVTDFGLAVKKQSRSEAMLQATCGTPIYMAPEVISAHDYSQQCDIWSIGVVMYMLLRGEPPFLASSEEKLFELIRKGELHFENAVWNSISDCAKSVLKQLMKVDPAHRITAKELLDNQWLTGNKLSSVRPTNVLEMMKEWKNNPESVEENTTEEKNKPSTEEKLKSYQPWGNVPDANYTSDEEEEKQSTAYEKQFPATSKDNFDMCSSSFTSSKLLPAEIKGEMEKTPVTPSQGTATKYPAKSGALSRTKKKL
NOMO-1 viab = STK33 inhibitor candidate reducing NOMO-1 cell viability. hit rate 7.5% among 37,000. NOMO-1 AML viability, CellTiter-Glo luminescence, 72 h. AID 2330. inhibition, % (concentration not given with the values); in the data active = inhibition above about 80%; inconclusive = no clear call, values can overlap the other calls
PD-1 reversal = activators reversing PD-1 mediated T-cell inhibition; primary human CD4 T cells, PD-L1 beads, CellTiter-Glo 96 h; activation, % (test concentration not listed); 29,000 tested, under 10 active; call rule not given here
Numbers stand for hits.

Screening Cc1cc(=O)oc2cc(OC3OC(CO)C(O)C(O)C3O)ccc12 (centres undefined) returned NOMO-1 viab inactive and PD-1 reversal inactive.
Screening C[C@@H]1CCCCO[C@@H](CN(C)C(=O)Nc2cccc3ccccc23)[C@@H](C)CN([C@H](C)CO)C(=O)c2cc(NS(=O)(=O)c3ccc(Cl)cc3)ccc2O1 returned STK33 inh inactive and NOMO-1 viab 101.5.
For Oc1c(C(Nc2cccnc2)c2ccc(Cl)cc2)ccc2cccnc12 (centres undefined) the results were STK33 inh inactive, NOMO-1 viab 120 and PD-1 reversal inactive.
Screening Oc1cc2c(c(Cl)c1O)CCNC[C@@H]2c1ccccc1 returned STK33 inh inactive and NOMO-1 viab 111.
CCOc1ccc(C(=O)c2oc3ccccc3c2NC(=O)c2cc3ccccc3oc2=O)cc1 was read as STK33 inh inactive, NOMO-1 viab inactive and PD-1 reversal inactive.
COc1c(-c2ccccc2)oc2c(CC=C(C)C)c3c(c(OC)c2c1=O)C=CC(C)(C)O3 was read as STK33 inh inactive and NOMO-1 viab inactive.
For Cc1noc(C)c1NC(=O)Nc1ccc2c(c1)CC(=O)N([C@@H](C)CO)C[C@H](C)[C@H](CN(C)Cc1ccc(C(=O)Nc3ccccc3N)cc1)O2 the results were NOMO-1 viab 87.6 and PD-1 reversal inactive.
For O=C(CS(=O)c1ccccc1[N+](=O)[O-])Nc1cccc(C(F)(F)F)c1 (centres undefined) the results were STK33 inh inactive, NOMO-1 viab inactive and PD-1 reversal inactive.
C[C@@H]1CN([C@@H](C)CO)C(=O)c2cccc(NS(=O)(=O)c3ccc(Cl)cc3)c2O[C@H]1CN(C)S(=O)(=O)c1cccs1 was read as NOMO-1 viab inactive.
Screening C[C@H](CO)N1C[C@H](C)[C@H](CN(C)Cc2ccc(C(F)(F)F)cc2)Oc2ccc(NC(=O)Nc3ccccc3)cc2CC1=O returned STK33 inh inactive and NOMO-1 viab 86.
Screening C[C@H]1CN([C@@H](C)CO)C(=O)Cc2cc(NC(=O)CCCN(C)C)ccc2O[C@H]1CN(C)Cc1ccc(Oc2ccccc2)cc1 returned STK33 inh inactive and NOMO-1 viab inactive.
`COc1ccccc1-n1c(SCC(=O)c2ccc3c(c2)CCCC3)nc2ccccc2c1=O` gave STK33 inh inactive, NOMO-1 viab inactive and PD-1 reversal inactive.
CN(C)c1ccc(C(=C2C=CC(=[N+](C)C)C=C2)c2ccc(N(C)C)cc2)cc1 was read as STK33 inh 76.0 and NOMO-1 viab 111.8.
Screening CC(C)S(=O)(=O)N[C@@H]1CCCN(Cc2ccc(OCCO)cc2)C1 returned STK33 inh inactive.
For C[C@@H]1CCCCO[C@@H](CN(C)S(=O)(=O)c2cccs2)[C@@H](C)CN([C@H](C)CO)C(=O)c2cc(NS(=O)(=O)c3ccc(Cl)cc3)ccc2O1 the results were STK33 inh inactive, NOMO-1 viab 86 and PD-1 reversal inactive.
For C[C@@H]1CN([C@@H](C)CO)C(=O)c2cccc(NC(=O)CCCCCC(=O)Nc3ccccc3N)c2O[C@@H]1CN(C)Cc1ccccc1 the results were NOMO-1 viab 88 and PD-1 reversal inactive.
For Nc1cccc(-c2cc3c(Oc4cccc(O)c4)ncnc3[nH]2)c1 the results were STK33 inh 69, NOMO-1 viab 91 and PD-1 reversal inactive.
O=C1C(=O)N(CCN2CCOCC2)C(c2ccc(Cl)cc2)C1C(=O)c1cccs1 (centres undefined) was read as STK33 inh inactive, NOMO-1 viab inactive and PD-1 reversal inactive.
Screening CC(Oc1ccc(Cl)cc1Cl)C(=O)Nc1cccc(NC(=O)c2ccc(Cl)cc2Cl)c1 (centres undefined) returned STK33 inh inactive, NOMO-1 viab inactive and PD-1 reversal inactive.
For O=C(/C=C/c1ccc(O)cc1)OC[C@H]1O[C@@H](Oc2cc(O)c3c(c2)OC(c2ccc(O)cc2)CC3=O)[C@H](O)[C@@H](OC(=O)/C=C/c2ccc(O)cc2)[C@@H]1O (some centres undefined) the results were STK33 inh inactive, NOMO-1 viab 120 and PD-1 reversal inactive.
`CC(C(=O)Nc1cccc2cccnc12)N1C(=O)c2ccccc2C1=O` (centres undefined) gave STK33 inh inactive, NOMO-1 viab inactive and PD-1 reversal inactive.
For O=C(NCc1ccco1)c1ccccc1NC(=O)C1COc2ccccc2O1 (centres undefined) the results were STK33 inh inactive, NOMO-1 viab inactive and PD-1 reversal inactive.
COc1ccc(CN(C)C[C@@H]2Oc3ccc(NC(=O)Nc4ccc(C(F)(F)F)cc4)cc3CC(=O)N([C@H](C)CO)C[C@H]2C)cc1 was read as STK33 inh inactive, NOMO-1 viab inactive and PD-1 reversal inactive.
C[C@H](CO)N1C[C@H](C)[C@H](CN(C)S(=O)(=O)c2ccc(Cl)cc2)Oc2c(NC(=O)NC3CCCCC3)cccc2C1=O was read as NOMO-1 viab 120 and PD-1 reversal inactive.
C=C(C)[C@@H]1CC[C@]2(C(=O)O)CC[C@]3(C)[C@H](CCC4[C@]5(C)C(CC[C@]43C)[C@@](C)(CO)[C@@H](O)[C@@H]5C(=O)O)C12 (some centres undefined) was read as STK33 inh inactive, NOMO-1 viab inactive and PD-1 reversal inactive.
`CC(=O)OC[C@]12[C@H](OC(C)=O)[C@H](OC(=O)c3ccccc3)[C@@H]3[C@@H](OC(C)=O)[C@]1(OC3(C)C)[C@H](C)C[C@H](OC(C)=O)[C@@H]2OC(C)=O` gave STK33 inh inactive, NOMO-1 viab inactive and PD-1 reversal inactive.
For CC(C)(C)c1cc(CNCCS(=O)(=O)O)c(O)c(C(C)(C)C)c1 the results were STK33 inh inactive and NOMO-1 viab inactive.
Screening C=C1C(=O)OC2CC(C)C3(/C=C/C(C)=O)OC3CC12 (centres undefined) returned STK33 inh inactive, NOMO-1 viab 118 and PD-1 reversal inactive.
For Cc1ccc(Cn2nc(C)cc2C(=O)Nc2ccc(C)cc2)cc1 the results were STK33 inh inactive, NOMO-1 viab inactive and PD-1 reversal inactive.
`Cc1nc(SCC(=O)c2ccccc2)c2sc3nc4c(cc3c2n1)COC(C)(C)C4` gave STK33 inh inactive, NOMO-1 viab inactive and PD-1 reversal inactive.
O=C(O)CCC(=O)N1N=C(c2cccs2)CC1c1ccco1 (centres undefined) was read as STK33 inh inactive, NOMO-1 viab inactive and PD-1 reversal inactive.
Screening Cc1ccc(S(=O)(=O)Nc2ccc3c(c2)C(=O)N([C@H](C)CO)C[C@H](C)[C@@H](CN(C)Cc2ccc(C(F)(F)F)cc2)O3)cc1 returned NOMO-1 viab inactive.
`Cc1cccc2c(C(=O)NCCN3CCOCC3)cc(-c3ccccc3Cl)nc12` gave STK33 inh inactive and NOMO-1 viab inactive.
Screening C[C@@H]1CN([C@H](C)CO)C(=O)Cc2cc(NC(=O)Nc3ccc(C(F)(F)F)cc3)ccc2O[C@H]1CN(C)Cc1ccc(C(=O)Nc2ccccc2N)cc1 returned NOMO-1 viab inactive and PD-1 reversal inactive.
Clc1ccc(-n2c(SCc3nc4ccccc4s3)nnc2-c2cccs2)cc1 was read as STK33 inh inactive and NOMO-1 viab inactive.
`Clc1ccc(CO/N=C(\Cn2ccnc2)c2ccc(Cl)cc2Cl)c(Cl)c1` gave STK33 inh inactive and NOMO-1 viab 110.
`COc1cccc(CN2CCN(C(=O)c3cccs3)CC2)c1` gave NOMO-1 viab inactive and PD-1 reversal inactive.
Screening COc1ccc2cc(C3CC(c4ccc(OC)c(OC)c4)=NN3C(=O)c3ccco3)c(Cl)nc2c1 (centres undefined) returned NOMO-1 viab inactive and PD-1 reversal inactive.
For CC(=O)n1c(-c2ccc(C)cc2)cc(-c2ccc(C)cc2)c(C#N)c1=O the results were NOMO-1 viab inactive and PD-1 reversal inactive.

Screening data: PubChem, Broad Institute
